Screens from PubChem.
Compounds with a hit are over-represented: about 10% of the library has one in this group of screens.
G9a inh: qHTS Assay for Inhibitors of Histone Lysine Methyltransferase G9a. Histone-lysine N-methyltransferase EHMT2 (Homo sapiens), Q96KQ7. G9a H3K9 monomethylation, AlphaScreen, 2 h. Potency, µM (top dose mostly 102 µM), for the others: top-dose activity, negative = inhibition, hits mostly inhibitors. hit rate 8.8% among 350,000; note: % is set by controls: 0 for no effect and ±100 for the full control effect; nearly all actives have a fitted effect of over 75% in size
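G9a (20 nM) preincubated 15 min RT with compounds, then 500 nM biotinylated H3K9 peptide and 20 uM SAM added; 2 h RT reaction. Monomethyl-H3K9 product detected by AlphaScreen with anti-H3K9me1 antibody, streptavidin donor and anti-rabbit IgG acceptor beads.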
JMJD2A Tudor: qHTS Assay for Inhibitors of JMJD2A-Tudor Domain; Lysine-specific demethylase 4A (Homo sapiens), O75164; AlphaScreen JMJD2A-Tudor / H3K4me3 peptide binding; Potency, µM (doses to about 114 µM), without a hit: at the highest dose activity change, negative = inhibition, most hits filed as inhibitors; hit rate 4.4% among 390,000; AID 504339, 2011; note: % is set by controls: 0 for no effect and ±100 for the full control effect; nearly all actives have a fitted effect of over 50% in size
GLS inhibitor: qHTS for Inhibitors of Glutaminase (GLS). GLS enzymatic activity, qHTS titration. Potency, µM (highest dose often 45.5 µM), for inactives: at the highest dose activity change, negative = inhibition, actives largely listed as inhibitors. hit rate 0.21% among 410,000. AID 624170, 2012; note: % is set by controls: 0 for no effect and ±100 for the full control effect
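Assay buffer: 45 mM KH2PO4 pH 8.2, 0.02% Tween-20. hKGA acts on L-glutamine (1 mM solution added); product glutamate is reported by an oxidase/peroxidase Amplex Red coupling, with fluorescence taken at baseline and 30 min.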
BAZ2B block: qHTS Assay for Inhibitors of BAZ2B; AlphaScreen BAZ2B-H3K14Ac peptide displacement; Potency, µM (titrated, usually from 114 µM), without a hit: at the top dose activity change, negative = inhibition, usual class: inhibitors; hit rate 4.4% among 360,000; note: % is set by controls: 0 for no effect and ±100 for the full control effect; nearly all actives have a fitted effect of over 60% in size
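AlphaScreen displacement: compounds (up to 110uM) incubated 30 min at room temperature with a preformed 50 nM BAZ2B/50 nM biotinylated H3K14Ac peptide complex in PBS pH 7.4 with Tween-20. Donor and acceptor beads at 10 ug/mL final added, 20 min light-protected before reading.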
L3MBTL1 block: qHTS Assay for the Inhibitors of L3MBTL1 | AID 485360, 2010 | hit rate 0.66% among 230,000 | AlphaScreen L3MBTL1–H3K9me1 peptide binding | Potency, µM (doses to about 57.1 µM), for inactives: top-dose activity, negative = inhibition, hits mostly inhibitors; note: % is set by controls: 0 for no effect and ±100 for the full control effect; nearly all actives have a fitted effect of over 60% in size
Target sequence (Q9Y468 whole entry, looked up): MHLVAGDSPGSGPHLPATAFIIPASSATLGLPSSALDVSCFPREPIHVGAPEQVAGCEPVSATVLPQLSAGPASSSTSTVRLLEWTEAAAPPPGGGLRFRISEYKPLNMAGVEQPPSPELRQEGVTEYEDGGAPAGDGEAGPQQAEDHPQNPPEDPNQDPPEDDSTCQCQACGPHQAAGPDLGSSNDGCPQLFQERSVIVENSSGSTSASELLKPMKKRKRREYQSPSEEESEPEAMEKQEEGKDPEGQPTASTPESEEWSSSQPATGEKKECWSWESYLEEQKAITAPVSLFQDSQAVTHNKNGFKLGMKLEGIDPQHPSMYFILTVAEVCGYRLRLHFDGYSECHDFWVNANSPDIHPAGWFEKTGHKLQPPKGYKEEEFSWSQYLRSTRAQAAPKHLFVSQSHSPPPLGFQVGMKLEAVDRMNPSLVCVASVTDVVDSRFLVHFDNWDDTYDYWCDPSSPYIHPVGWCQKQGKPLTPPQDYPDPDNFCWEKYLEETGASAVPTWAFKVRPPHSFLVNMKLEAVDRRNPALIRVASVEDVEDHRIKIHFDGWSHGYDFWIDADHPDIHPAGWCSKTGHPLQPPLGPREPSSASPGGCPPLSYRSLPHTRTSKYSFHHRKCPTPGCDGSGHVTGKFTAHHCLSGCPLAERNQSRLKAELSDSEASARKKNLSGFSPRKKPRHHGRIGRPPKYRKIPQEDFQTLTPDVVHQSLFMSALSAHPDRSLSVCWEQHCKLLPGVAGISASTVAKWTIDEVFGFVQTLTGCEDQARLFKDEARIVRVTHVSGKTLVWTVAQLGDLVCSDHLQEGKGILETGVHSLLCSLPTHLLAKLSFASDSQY
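L3MBTL1 50 nM + b-AHA-H3(1-15)K9me1 75 nM, 30 min RT; compound added, 30 min RT; streptavidin donor/Ni-chelate acceptor beads 10 ug/mL each final, 30 min RT dark; AlphaScreen read.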
HP1b binding inh: HTS for Inhibitors of HP1-beta Chromodomain Interactions with Methylated Histone Tails; AlphaScreen HP1-beta / biotin-H3K9me3 peptide binding; Potency, µM (titrated, usually from 114 µM), for the others: top-dose activity change, negative = inhibition, usual class: inhibitors; hit rate 0.56% among 390,000; note: nearly all actives have a fitted effect of over 70% in size
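AlphaScreen: HP1-beta (50 nM) preformed 30 min with biotin-H3(1-18)K9me3 peptide (50 nM) in PBS pH 7.4, 0.01% Tween-20. Compound added for 30 min at RT, then streptavidin donor/nickel chelate acceptor beads (10 ug/mL) for 30 min.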
* marks the source's active call; other numbers are inactive results; ? = inconclusive; nt = no result given; [ ] = another dose, or the depositor's remark. Calls come from the whole dose curve; as a rule, active = well fitted curve in the direction sought with a large enough effect; inconclusive = small, poorly fitted or top-dose-only effect, or another doubt; inactive = no such curve, though single readings can be large; an effect the other way counts as inactive or inconclusive. Potency is the fitted concentration of half-maximal effect.

SMILES	G9a inh	JMJD2A Tudor	GLS inhibitor	BAZ2B block	L3MBTL1 block	HP1b binding inh
COc1ccccc1-[n+]1c(C)cc(/C=C2\Sc3ccccc3N2C)cc1C	?	14%	12%	-2%	nt	52%
Cc1nc2c(C(=O)NCc3ccccc3)cnn2c(C)c1Cc1ccc(F)cc1	-2%[59 µM]	?	13µM*	14%	nt	0%
Cc1cc(N2C(=O)c3ccccc3C2=O)n[nH]1	nt	-3%	nt	nt	nt	nt
Cc1cccc(N2CCN(S(=O)(=O)c3nnc(NC(=O)c4ccc(Cl)cc4)s3)CC2)c1	?	-29%	1%	-30%	nt	-2%
Cc1ccc(N/N=C2\CS(=O)(=O)N(C)c3ccsc32)cc1	45µM*	-27%	10%	?	?	-5%
Cc1cccnc1NC(=O)Nc1cccc2ccccc12	7.1µM*	-15%	-6%	-2%	nt	10%
COc1ccc(NCc2cccn2-c2nnc(N3CCCCC3)s2)cc1OC	?	?	18%	-29%[57.1 µM]	nt	?
Cc1ccc(C(=O)N2CCN(c3ccc(NC(=O)COc4ccccc4C)cc3)CC2)cc1	40µM*	?	-9%	35µM*	-9%[11.4 µM]	-17%
Cc1nn(C)c(C)c1N=Cc1c(O)ccc2ccccc12	?	-35%	7%	-4%	-10%	2%
CCOc1cc(CNC(=O)CN2CCSc3ccccc32)cc(OCC)c1OCC	-43%[59 µM]	-33%	3%	-30%	nt	15%[57 µM]
COc1ccc2[nH]cc(CCNC(=S)NCCc3ccccc3)c2c1	45µM*	?	26%	28µM*	-2%	-2%
Cc1ccc(C)c(NC(=O)Cn2c(=O)n(Cc3ccc4c(c3)OCO4)c(=O)c3ccccc32)c1	-38%[59 µM]	-8%	-1%	0%	nt	46%
Cn1cnc2c(=O)oc3ccc(S(=O)(=O)N4CCN(c5cccc(C(F)(F)F)c5)CC4)cc3c21	-34%[59 µM]	-15%	4%	-9%	nt	3%
O=C(Nc1ccc(OC(F)(F)F)cc1)NC1COc2ccccc2C1 (stereo unspecified)	-26%[59 µM]	-5%	-6%	11%	nt	14%[57 µM]
Cc1noc(NS(=O)(=O)c2ccc(NC(=O)CSc3nc4c(cc3C#N)CCCCC4)cc2)c1C	79µM*	-34%	11%	-8%	nt	-8%
Cc1cc(C)nc(S/C=C/C(=O)c2ccccc2F)n1	14µM*	?	-4%	-17%	-2%	37%
O=[N+]([O-])c1cccc(-c2csc(N/N=C/c3cccc(O)c3)n2)c1	35µM*	56µM*	?	?	nt	45µM*
COc1cc(/C=N/NC(=S)Nc2cccc(S(=O)(=O)N(C)C)c2)ccc1O	-1%[59 µM]	?	10µM*	-38%	-10%	-21%
CC1(C)OC(=O)C2(Cc3ccc(Br)cc3N3CCCCC32)C(=O)O1 (stereo unspecified)	nt	56µM*	nt	nt	nt	5%
C[n+]1c(-c2ccccc2)cc2c(=Cc3ccc([N+](=O)[O-])cc3)c3ccccc3n21	nt	45µM*	10µM*	nt	nt	?
CC(C)CNCC(=O)N1c2ccccc2Sc2ccccc21	35µM*	11µM*	-8%	?	8%	?
Cc1ccc(CNC(=O)CN2C(=O)CSc3ccc(S(=O)(=O)N(C)C)cc32)cc1	-20%[59 µM]	-7%	-19%	-6%	nt	11%
Nc1nn(-c2ccccc2)c(N)c1N=Nc1cccc(F)c1	20µM*	35µM*	-1%	35µM*	-19%	?
COc1cccc(C2C(=O)N(C3CCCCC3)CC(=O)N2Cc2ccc(Cl)cc2)c1 (stereo unspecified)	-1%[59 µM]	4%	5%	-3%	nt	36%
CCOc1ccc(NC(=O)Cn2cc(C(=O)c3ccc(OCC)cc3)c(=O)c3cc4c(cc32)OCCO4)cc1	-48%[59 µM]	-19%	7%	-8%	nt	25%
SMILES	G9a inh	JMJD2A Tudor	GLS inhibitor	BAZ2B block	L3MBTL1 block	HP1b binding inh
CCOC(=O)c1cnc2ccc(OCC)cc2c1N1CCN(c2ccccc2OC)CC1	-21%	-32%[57.1 µM]	4%	?	nt	22%
CCOC(=O)/C(C#N)=C1\SS/C(=C(/C#N)C(=O)OCC)S1	1.6µM*	nt	nt	?	nt	nt
COc1ccccc1NC(=O)CSc1sc2c(O)cc(=O)[nH]c2c1C#N	8.9µM*	?	-2%	?	nt	-17%
COCCCNC(=O)C1CCN(c2ncnc3c2nc2n3CCCCC2)CC1	0%[59 µM]	-18%	-10%	3%	nt	25%
CC(=O)n1c(-c2ccccc2)c(-c2ccccc2)n(C)c1=O	nt	-8%	32µM*	nt	nt	6%
CCOC(=O)N1CCc2c(sc(NCc3ccc(N(CC)CC)cc3)c2C(=O)Nc2cc(OC)ccc2OC)C1	7.1µM*	?	8%	7.9µM*	nt	?
Cc1ccc(N/N=C(\C#N)C(N)=S)cc1C	2.8µM*	?	-24%	45µM*	3%	-18%
Cc1cccnc1NC(=S)NC(=O)/C=C/c1ccccc1	?	-26%	0%	79µM*	-7%	14%
COc1ccc(/C=C2\CCCC(C(=O)C(F)(F)F)=C2O)cc1	8.9µM*	-4%	4%	11%	nt	31%
CC(C)CC(=O)NC(c1cccs1)c1ccc2cccnc2c1O (stereo unspecified)	10%	50µM*	-5%	0%	8%	27%
CCN(CC)S(=O)(=O)c1ccc(NC(=O)[C@H](CSCc2ccccc2)N2Cc3ccccc3C2=O)cc1	2%[59 µM]	-16%	0%	-27%	nt	39%
COC(=O)c1c(NC(=O)c2ccco2)sc(C)c1C	?	13%	-4%	1%	33%[11.4 µM]	37%
COc1ccc(/C=C2/C(=O)ON=C2C)cc1Cl	16µM*	-27%	?	-31%	nt	-5%
O=C(c1ccc(C#Cc2ccccc2)o1)N1CCN(c2ccccn2)CC1	45µM*	-18%	0%	?	-22%	?
COc1cc(OC)cc(C(=O)NCC(=O)OCC(=O)N2c3ccccc3NC(=O)C2(C)C)c1	-3%	-16%	11%	?	-8%	1%
Cn1c(=O)n(C)c2cc(NS(=O)(=O)c3ccc(Br)cc3)c(NCc3ccccc3)cc21	?	?	45%	-28%	nt	-1%
CCOc1cc(/C=C2\COc3ccccc3C2=O)ccc1OCC(=O)N(C)C	-19%	-32%	1%	?	nt	-13%
COc1ccc(C(=O)CC2OC(=O)c3ccccc32)cc1OC (stereo unspecified)	-9%[59 µM]	-4%	1%	8%	-5%	31%
